A short description of experiment [1]: NCI Yeast Anticancer Drug Screen. Data for the rad50 strain (AID 155).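 Also: 0% = growth of vehicle-only cultures of the same strain.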 Conditions: S. cerevisiae rad50 strain growth inhibition, hits give high values. The gist of the method:
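Compounds were tested on a yeast strain with an engineered DNA damage repair alteration; the reported value is growth inhibition normalised to vehicle treatment.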

Experiment [2] can be described thus: NCI Yeast Anticancer Drug Screen. Data for the mec2-1 strain (AID 157). The following applies: S. cerevisiae mec2-1 strain, hits give high values. In a few lines: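 Test agents were screened against the mec2-1 yeast strain, with defined DNA repair or cell cycle alteration. Growth was scored as inhibition against vehicle-only controls.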
The nature of experiment [3]: NCI Yeast Anticancer Drug Screen. Data for the sgs1 mgt1 strain (AID 161).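 Also: 0% = growth of cultures given vehicle only.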 The following applies: S. cerevisiae sgs1 mgt1 strain, hits give high values. The gist of the method:
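Inhibition of yeast growth, normalised to vehicle-treated controls, is reported for a strain bearing genetic alterations in DNA damage repair.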

The nature of experiment [4]: NCI Yeast Anticancer Drug Screen. Data for the cln2 rad14 strain (AID 165).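 Also: 0% = growth equal to vehicle treated cultures.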 Conditions: S. cerevisiae cln2 rad14 strain, hits give high values. The gist of the method: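 Growth of compound-exposed yeast (cln2 rad14 genotype) measured and expressed as inhibition relative to vehicle.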
Experiment [5] is described as follows: NCI Yeast Anticancer Drug Screen. Data for the bub3 strain (AID 167). The following applies: S. cerevisiae bub3 mutant strain, hits give high values. The gist of the method: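 Growth of a checkpoint-deficient yeast mutant is measured after compound exposure. Values represent inhibition relative to vehicle.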
A short description of experiment [6]: NCI Yeast Anticancer Drug Screen. Data for the mlh1 rad18 strain (AID 175). The following applies: S. cerevisiae mlh1 rad18 strain growth inhibition, hits give high values. The gist of the method:
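In this whole-cell yeast screen, a strain with altered DNA damage repair is challenged with compound, and its growth is measured against matched vehicle-treated controls.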

Setting [7] is: at 5.0 µM (retest, dose inferred, filed as 0.5).
[8] abbreviates: at 50.0 µM (retest, dose inferred, filed as 5.0).

The panel holds about 79,000 compounds, 15% with a hit somewhere; the sample as a whole holds those more often. Unmarked numbers belong to inactive results. Activity calls are given as the source filed them. Rule as the data show it: active = growth inhibition above about 70%; inactive = the rest.

In the case of `Cc1cc(Br)cc(C(=O)Cl)c1O`, the growth inhibition in experiment [1] (setting [7]) is -159%; in experiment [1] (setting [8]), -90%; in experiment [1] (at 50.0 µM), 32.5%; in experiment [2] (setting [7]) it was -51%; in experiment [2] (setting [8]), -24%; in experiment [2] (at 50.0 µM) it was 22%. In addition, the growth inhibition was -68% in experiment [3] (setting [7]); -54% in experiment [3] (setting [8]); 30.2% in experiment [3] (at 50.0 µM); -69% in experiment [4] (setting [7]); -11% in experiment [4] (setting [8]); 28.7% in experiment [4] (at 50.0 µM). In addition, the growth inhibition in experiment [5] (setting [7]) was -74%; in experiment [5] (setting [8]), -47%; in experiment [5] (at 50.0 µM) it was 5.9%; in experiment [6] (setting [7]), -150%; in experiment [6] (setting [8]), -67%; in experiment [6] (at 50.0 µM) it was 34.7%.

Consider `c1ccc(OCCCOc2ccccc2)cc1`, for which the growth inhibition was 4% in experiment [1] (setting [7]); 2% in experiment [1] (setting [8]); -4.15% in experiment [1] (at 50.0 µM); -1% in experiment [2] (setting [7]); -4% in experiment [2] (setting [8]); 10.8% in experiment [2] (at 50.0 µM). The growth inhibition in experiment [3] (setting [7]) is 4%; in experiment [3] (setting [8]), 3%; in experiment [3] (at 50.0 µM), 13%; in experiment [4] (setting [7]) it was 3%; in experiment [4] (setting [8]), -9%; in experiment [4] (at 50.0 µM), -5.75%. The growth inhibition in experiment [5] (setting [7]) was 7%; in experiment [5] (setting [8]), 25%; in experiment [5] (at 50.0 µM), 10.3%; in experiment [6] (setting [7]), 2%; in experiment [6] (setting [8]) it was -1%; in experiment [6] (at 50.0 µM) it was 61.9%.

For the compound `Cc1ccc(C(=O)CC(O)(C(F)(F)F)C(F)(F)F)cc1[N+](=O)[O-]`, the growth inhibition in experiment [1] (setting [7]) is 17%; in experiment [1] (setting [8]) it was 95% (active); in experiment [1] (at 50.0 µM), 88.9% (active); in experiment [2] (setting [7]), -17%; in experiment [2] (setting [8]) it was 97% (active); in experiment [2] (at 50.0 µM) it was 90% (active). The growth inhibition was 3% in experiment [3] (setting [7]); 45% in experiment [3] (setting [8]); 92.2% (active) in experiment [3] (at 50.0 µM); 25% in experiment [4] (setting [7]); 94% (active) in experiment [4] (setting [8]); 89.5% (active) in experiment [4] (at 50.0 µM). Further, the growth inhibition in experiment [5] (setting [7]) is 5%; in experiment [5] (setting [8]), 96% (active); in experiment [5] (at 50.0 µM), 90.5% (active); in experiment [6] (setting [7]) it was 9%; in experiment [6] (setting [8]), 97% (active); in experiment [6] (at 50.0 µM), 87.4% (active).

For `N#CN1CCCC(O)c2sc3ccccc3c2CC1` (configuration not stated), the growth inhibition in experiment [1] (setting [7]) is 3%; in experiment [1] (setting [8]), 9%; in experiment [1] (at 50.0 µM), 56.4%; in experiment [2] (setting [7]) it was 1%; in experiment [2] (setting [8]) it was 17%; in experiment [2] (at 50.0 µM) it was 11.5%. For the same compound, the growth inhibition in experiment [3] (setting [7]) was 1%; in experiment [3] (setting [8]), 3%; in experiment [3] (at 50.0 µM), 38.9%; in experiment [4] (setting [7]), 3%; in experiment [4] (setting [8]) it was -7%; in experiment [4] (at 50.0 µM), 9.85%. Moreover, the growth inhibition in experiment [5] (setting [7]) is -2%; in experiment [5] (setting [8]) it was 1%; in experiment [5] (at 50.0 µM), 7.3%; in experiment [6] (setting [7]), -1%; in experiment [6] (setting [8]), -1%; in experiment [6] (at 50.0 µM), -0.65%.

(Values after PubChem BioAssay (NCI).)
